High-throughput results (PubChem BioAssay)
In the library only some 3.4% were active in any assay of this set; here they are far more common.
SMARCA2 activ: SMARCA2 function activation, primary screen | MG213 cells, MMTV-luciferase reporter, dexamethasone, overnight | activation, % at 9.1 µM | 370,000 tested, 1% active | AID 652017; in the data active = activation above about 7.8%
HSF1 inh: HSF1 inhibition; NIH3T3-HGL HSE-luciferase, MG132-induced, luminescence 8 h; stronger effect = lower value; activity change, negative = inhibition, % at 7.5 µM (by protocol); 300,000 tested, 0.77% active; AID 2098;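 active = more than half of replicate wells show activity change below -50%, luminescence cut by over half; inconclusive = some wells, but at most half, below -50%; inactive = no replicate well below -50%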;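 also: luciferase reports HSF-1 transcriptional activity via heat shock element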
GAA850 FXN act: frataxin GAA850 promoter activation; 360,000 tested, 0.56% active; AID 540364; HEK293 lucGAA850 FXN promoter luciferase reporter, 24 h; percent of 10 µM SAHA response; activation, % at 6 µM;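 active = activation above the average of all compounds screened plus 3 SD, cutoff fixed separately per campaign, cut at about 7.5% in these data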
AI-2 QS mod: modulates the Vibrio harveyi AI-2 quorum sensing system | Vibrio harveyi JMH597 AI-2 luminescence/OD600 ratio, 9 h; stronger effect = lower value; strain lacks LuxN and CqsS sensors; 0 = neutral-control median | activity change, % at 7.5 µM | 300,000 tested, 0.4% active | AID 2094; in the data active = activity change below about -75%, passing the limit was not always enough; inconclusive = no clear call, values can overlap the other calls;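 also: luminescence divided by OD600 gain over 9 h not by final OD600 alone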
PG9 Ab binder: PG9 antibody binding by small molecule; TR-FRET gp120-PG9 antibody binding; inhibition, % at 6.7 µM; 360,000 tested, 0.43% active; in the data active = inhibition above about 8.5%
HSP90 refold inh: blocks HSP90-mediated luciferase refolding in reticulocyte lysate; Rabbit reticulocyte lysate, luciferase refolding luminescence, 3 h; inhibition, % at 5.6 µM; 290,000 tested, 0.91% active; AID 1789;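 active = inhibition above the screen-wide mean plus 3 SD, computed separately per campaign, cut at about 16% in these data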;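 also: inhibitors lower the luminescence because luciferase stays unfolded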
A number is an active result; n = inactive; u = inconclusive; x = no result given.

SMILES	SMARCA2 activ	HSF1 inh	GAA850 FXN act	AI-2 QS mod	PG9 Ab binder	HSP90 refold inh
Clc1ccc(-c2ccn[nH]2)cc1	n	n	n	n	n	n
Cc1ccc2nc(N3CCN(Cc4nnnn4Cc4ccccc4)CC3)c(C#N)cc2c1	n	-62	n	n	n	n
COC1=C[C@H](C(=O)NCc2ccc(Br)cc2)C(C)C(c2ccccc2)CC1=O (stereo partly specified)	n	x	x	x	x	x
CN(C)CC(=O)N[C@@H]1C=C[C@@H](CC(=O)NCCN2CCCCC2)O[C@@H]1CO	7.8	x	x	x	n	x
O=C(NC(=S)N1CCN(c2nc(-c3ccccc3)cs2)CC1)c1cncc(Br)c1	9.8	n	n	n	n	n
COc1ccc(S(=O)(=O)/N=C2\C=C(Nc3ccc(O)cc3)C(=O)c3ccccc32)cc1	n	-94	n	n	n	96
O=C(CN1CCN(c2ccc(F)cc2)CC1)N1N=CCC1c1ccccc1 (stereo unspecified)	n	n	n	n	n	n
COc1ccc(C(NC(=O)c2ccc(=O)[nH]c2)C(=O)Nc2ccc(C(C)C)cc2)cc1 (stereo unspecified)	n	-61.2	n	n	n	n
CC(C)c1nc2ccccc2c2nnc(SCC(=O)NCc3ccco3)n12	n	-60	n	n	n	n
COc1ccc2c(c1OC)C(=O)OC2Nc1ccc(S(=O)(=O)N=C(N)N)cc1 (stereo unspecified)	n	-60	n	n	n	n
CS(=O)(=O)c1ccc(NC(=O)c2ccc3c(c2)S(=O)(=O)N=C2CCCCCN23)cc1	n	-54	n	x	n	x
O=C1[C@H]2[C@@H](c3ccccc3)N[C@]3(CCCN(Cc4ccco4)C3=O)[C@H]2C(=O)N1Cc1ccccc1	n	x	n	x	n	x
O=C1c2ccccc2-c2onc3ccc(NCCCn4ccnc4)c1c23	x	n	x	n	x	n
O=c1[nH]c(-c2ccccc2)cn1C1CCN(Cc2ccc(-c3nc4ccc(Br)cc4nc3-c3ccccc3)cc2)CC1	n	x	x	x	n	x
COc1cccc(COc2cc3ccccc3nc2C)c1	n	n	n	-89	n	n
O=C(Nc1ccc(F)cc1)OC1CC2CC1[C@H]1CCCCN1[C@H]2Cc1ccccc1 (stereo partly specified)	n	x	x	x	x	x
OCCC1CN(Cc2cccc(-n3cccn3)c2)CCN1Cc1ccccc1 (stereo unspecified)	n	-65	n	n	n	n
O=c1cc(-c2ccccc2)oc2ccc(Br)cc12	7.8	x	n	x	n	x
COc1cccc(N2CCN(C(=S)Nc3cc(C)cc(C)c3)CC2)c1	n	-52	n	n	n	n
Cc1[nH]n(-c2ccccc2)c(=S)c1C=Nc1cccc([N+](=O)[O-])c1	n	-60	n	n	n	n
O=C(CCC(=O)N1CCCCC1)Nc1ccc(Cl)c(Cl)c1	n	n	n	-78	n	n
COc1ccc(NC(=O)Cn2c3ccc(OC)cc3c3nc4n(c(=O)c32)CCS4)cc1	n	n	n	n	n	n
Cc1cccc(NC(=O)OC2CC3CC2[C@H]2CCCCN2C3)c1 (stereo partly specified)	n	x	x	x	x	x
CCOC(=O)c1c(NC(=O)CSc2nnc(-c3c[nH]c4ccccc34)n2C)sc2c1CCCC2	n	-56	n	n	n	n
CCOc1ccc2nc(NC(=O)c3ccoc3C)sc2c1	n	n	n	n	n	28
SMILES	SMARCA2 activ	HSF1 inh	GAA850 FXN act	AI-2 QS mod	PG9 Ab binder	HSP90 refold inh
CCCc1nnc(NC(=O)c2nc(S(=O)(=O)Cc3cccc(C)c3)ncc2Cl)s1	n	-60	n	n	n	n
COc1ccc(S[C@]2(C(=O)N(C)C)CC(=O)N(c3ccc(C#N)cc3)[C@@H]2c2ccc(OC)cc2)cc1	n	x	x	x	x	x
COCc1[nH]nc2c1C(c1ccc3c(c1)OCO3)N(c1ccc(OC)cc1)C2=O (stereo unspecified)	n	x	x	x	n	x
CC(/C=N\NC(=O)c1cc(C)oc1C)=C\c1ccccc1	n	-52	n	n	n	n
CCOc1ccc(CNCCCSc2ncccn2)cc1	n	n	n	n	n	n
c1ccc(-c2cccc(-c3ccccn3)n2)nc1	x	n	n	-89	x	n
Cc1ccccc1C(=O)N/N=C/c1ccc([N+](=O)[O-])s1	n	n	n	-76	n	n
Cc1nnc(Sc2cc(NCCO)c([N+](=O)[O-])c3nonc23)s1	n	n	n	u	n	n
O=C(Cn1cnc2cc([N+](=O)[O-])ccc2c1=O)Nc1ccc2c(c1)CCC2	n	n	n	n	n	n
COc1cccc(-c2nn(C)c3sc(C(=O)N4CCOCC4)cc23)c1	n	n	n	n	n	27.4
CCOc1ccc(OCc2ccc(C(=O)NC(C)(C)C)o2)cc1	n	n	n	n	n	n
CC(OC(=O)CN1C(=O)NC2(CCCC2)C1=O)C(=O)c1ccccc1 (stereo unspecified)	n	-70	n	n	n	x
CCc1nnc(NC(=O)CSc2nc(-c3ccccc3)nc3ccccc23)s1	n	n	n	n	n	n
Cc1c[nH]c2cccc(-c3c(Cl)cccc3Cl)c12	n	x	x	x	x	x
COc1cccc2sc3ccc(NCCC4CCCN4C)cc3c(=O)c12 (stereo unspecified)	n	n	n	n	n	n
COc1cc(C=O)ccc1OC(=O)c1ccc(C(C)C)cc1	n	-91	n	n	n	n
COc1ccc(C(=O)NCC2CCN(C(=O)C(=O)c3cc4ccccc4o3)CC2)cc1	n	x	x	x	n	x
Cc1ccc(-n2ncc(Br)c(Br)c2=O)cc1	x	-85	n	n	x	n
O=C(NCc1ccccc1)[C@@H]1CCCN1C(=O)[C@H]1CCCN1C(=O)c1ccccc1F	n	x	x	x	n	x
Cc1oc2ccc(OCc3c(F)cccc3Cl)cc2c1C(=O)O	n	-57.3	n	n	n	n
CC(C)(C)c1ccc2c(c1)OC(C(=O)N/N=C\c1ccc[nH]1)CO2 (stereo unspecified)	n	-73	n	n	n	n
CCCC(C)c1nnc(NC(=O)CN2C(=O)c3ccccc3C2=O)s1 (stereo unspecified)	n	n	n	-88	n	n
CCN(CC)CCNCc1cc(Cl)ccc1OCc1ccccc1F	n	-61	n	n	n	n
CCOC(=O)N1CCN(S(=O)(=O)c2ccc(C(=O)Nc3sc4c(c3C#N)CC(C)(C)NC4(C)C)cc2)CC1	n	n	n	n	n	n
CCOC(=O)[C@]12CCCC=C1N(Cc1ccccc1)C(=O)[C@H](CC(=O)NCCc1ccccc1OC)C2	n	x	x	x	n	x
SMILES	SMARCA2 activ	HSF1 inh	GAA850 FXN act	AI-2 QS mod	PG9 Ab binder	HSP90 refold inh
O=C(NCCc1csc(-c2ccccc2)n1)c1c(F)cccc1F	n	n	n	n	n	41
Cc1cc(NC(=O)c2cc(-c3ccccn3)nc3ccccc23)no1	n	n	n	n	n	n
O=C(CCc1nnc(CCCc2ccccc2)o1)NCCc1ccccc1	n	n	n	n	n	n
Cc1ccc(Nc2nnc(SC3CCOC3=O)s2)cc1 (stereo unspecified)	n	n	n	n	n	n
O=C(Cn1cnc2ccccc2c1=O)NCCC(=O)Nc1ccc2c(c1)OCCO2	n	n	n	n	n	n
CN1CCc2cc3c(c4c2[C@H]1[C@H](O)c1ccccc1-4)OCO3	9.3	n	n	n	n	n
